USP8 block: human USP8 deubiquitinase inhibition. P40818. purified USP8, Ub-rhodamine cleavage fluorescence, 30 min. inhibition, % at 20 µM. hit rate 4.2% among 47,000. AID 1645853
USP10 block: inhibitors of human USP10 deubiquitinase; AID 1645856; inhibition, % at 20 µM; hit rate 1.1% among 47,000; Q14694; purified USP10, Ub-rhodamine fluorescence, 60 min
USP28 block: human USP28 deubiquitinase inhibition | purified USP28, Ub-rhodamine cleavage fluorescence, 30 min | inhibition, % at 25 µM | hit rate 3% among 47,000 | Q96RU2
USP30 inh: blocks human USP30 ubiquitin-rhodamine cleavage; purified USP30, Ub-rhodamine cleavage fluorescence; inhibition, % at 25 µM; hit rate 5.3% among 47,000
Target sequence (Q70CQ3 whole entry, looked up): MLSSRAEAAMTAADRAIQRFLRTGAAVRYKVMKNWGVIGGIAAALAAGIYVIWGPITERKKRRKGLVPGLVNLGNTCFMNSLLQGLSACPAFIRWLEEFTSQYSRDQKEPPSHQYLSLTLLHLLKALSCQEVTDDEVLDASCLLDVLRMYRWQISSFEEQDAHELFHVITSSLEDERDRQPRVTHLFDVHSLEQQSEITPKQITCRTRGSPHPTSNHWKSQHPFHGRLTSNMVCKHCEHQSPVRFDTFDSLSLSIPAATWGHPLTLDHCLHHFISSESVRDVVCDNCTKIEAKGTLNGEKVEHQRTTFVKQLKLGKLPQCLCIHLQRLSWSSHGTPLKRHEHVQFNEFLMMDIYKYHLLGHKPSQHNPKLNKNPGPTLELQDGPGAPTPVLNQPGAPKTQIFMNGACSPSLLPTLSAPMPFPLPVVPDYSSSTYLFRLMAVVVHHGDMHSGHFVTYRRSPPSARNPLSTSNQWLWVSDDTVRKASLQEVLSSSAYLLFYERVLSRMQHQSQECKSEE
USP17 inh: human USP17-like deubiquitinase inhibition; A8MUK1; purified USP17, Ub-rhodamine cleavage fluorescence, 3 h; inhibition, % at 50 µM; hit rate 6.5% among 47,000
Numbers stand for hits. Only some compounds are listed: those with a hit (about 14% of all), similar ones and a draw of the others. No stated cut-off is given here; in the data, active means inhibition above about 30%; inactive means the rest.

How did CCC(C)c1ccc(NC(=O)COc2nc3ccccc3nc2C)cc1 (configuration not stated) do in these assays?
USP8 block: inactive; USP10 block: inactive; USP28 block: inactive; USP30 inh: inactive; USP17 inh: 47

How did COc1ccc2c(c1)c1nc(C)sc1n2CCN1CCOCC1 do in these assays?
USP8 block: 43; USP10 block: inactive; USP28 block: inactive; USP30 inh: inactive; USP17 inh: inactive

How did COc1ccc(NC(=O)C2CCCN(S(=O)(=O)N3CCCCCC3)C2)cc1 (configuration not stated) do in these assays?
USP8 block: inactive; USP10 block: inactive; USP28 block: inactive; USP30 inh: inactive; USP17 inh: 51

Results for CC(C)C(NC(=O)c1ccccn1)c1nc2ccccc2[nH]1 (configuration not stated) ?
USP8 block: inactive; USP10 block: inactive; USP28 block: inactive; USP30 inh: inactive; USP17 inh: inactive

How did COc1ccc(Cn2c(=O)[nH]c3cc(C(=O)NCCCN4CCN(c5cccc(Cl)c5)CC4)ccc3c2=O)cc1 do in these assays?
USP8 block: 83.0; USP10 block: 60.0; USP28 block: inactive; USP30 inh: 46.2; USP17 inh: 50.6

What do the screens show for `Cn1ccc(-c2cc(C(=O)NCc3ccncc3)c3ccccn23)n1`?
USP8 block: inactive; USP10 block: inactive; USP28 block: inactive; USP30 inh: inactive; USP17 inh: inactive

How did O=C(NCc1ccncc1)C1CCN(c2cncnc2N2CCCCC2)CC1 do in these assays?
USP8 block: inactive; USP10 block: inactive; USP28 block: 51.5; USP30 inh: inactive; USP17 inh: inactive

How did O=C(c1cnn2cccnc12)N1CCC(c2ccnc3ccnn23)CC1 do in these assays?
USP8 block: inactive; USP10 block: inactive; USP28 block: inactive; USP30 inh: inactive; USP17 inh: inactive

What do the screens show for `COc1ccc(C(=O)Nc2n[nH]c(C)c2-c2cccc(C)c2)c(OC)c1`?
USP8 block: inactive; USP10 block: inactive; USP28 block: 34; USP30 inh: 72; USP17 inh: inactive

Results for CCN(c1ccc(OC)cc1)S(=O)(=O)N1CCCC(C(=O)NCc2ccc(Cl)cc2)C1 (configuration not stated) ?
USP8 block: inactive; USP10 block: inactive; USP28 block: inactive; USP30 inh: inactive; USP17 inh: inactive

Results for Cc1ccc(S(=O)(=O)N2CCC(n3cnc4ccc(C)cc4c3=O)CC2)cc1 ?
USP8 block: inactive; USP10 block: inactive; USP28 block: inactive; USP30 inh: 35.2; USP17 inh: inactive

What do the screens show for `O=C(O)c1cc([N+](=O)[O-])ccc1N1CCC(Cc2ccccc2)CC1`?
USP8 block: inactive; USP10 block: inactive; USP28 block: inactive; USP30 inh: 30.9; USP17 inh: inactive

How did COc1ccccc1CNCc1c(C(=O)O)n(Cc2ccc(F)cc2Cl)c2cc(C)ccc12 do in these assays?
USP8 block: inactive; USP10 block: inactive; USP28 block: inactive; USP30 inh: inactive; USP17 inh: inactive

What do the screens show for `COc1ccc(CNC(=O)Cn2cnc3ccccc32)cc1OC`?
USP8 block: inactive; USP10 block: inactive; USP28 block: inactive; USP30 inh: inactive; USP17 inh: inactive

How did COc1cccc(CNC(=O)[C@H](C)N2C(=O)N3CCc4c([nH]c5ccc(OC)cc45)[C@@]3(C)C2=O)c1 do in these assays?
USP8 block: inactive; USP10 block: inactive; USP28 block: inactive; USP30 inh: inactive; USP17 inh: inactive

What do the screens show for `O=c1[nH]c(C2CCN(S(=O)(=O)c3ccc(S(=O)(=O)NC4CCCCC4)cc3)CC2)nc2c1nnn2Cc1c(Cl)cccc1Cl`?
USP8 block: 40; USP10 block: 42; USP28 block: 49; USP30 inh: 50; USP17 inh: inactive

How did CCc1ccccc1NC(=O)CC1C(=O)N(Cc2cccnc2)c2nc3ccccc3n21 (configuration not stated) do in these assays?
USP8 block: inactive; USP10 block: inactive; USP28 block: inactive; USP30 inh: inactive; USP17 inh: inactive

How did Cc1cc2nc(N3CCN(C(=O)c4ccccc4)CC3)c3ccccc3n2n1 do in these assays?
USP8 block: inactive; USP10 block: inactive; USP28 block: inactive; USP30 inh: 34; USP17 inh: inactive

What do the screens show for `CCC(C)(C)C1CCC2(CC1)N=C(N)Nc1nc3ccccc3n12` (configuration not stated)?
USP8 block: inactive; USP10 block: inactive; USP28 block: inactive; USP30 inh: 69; USP17 inh: inactive

How did Cc1ccc2c(C)c(C(=O)Nc3ccc4c(c3)NC(=O)CO4)oc2c1 do in these assays?
USP8 block: inactive; USP10 block: inactive; USP17 inh: inactive

What do the screens show for `Nc1nccc(/C=C/c2c(Cl)cccc2Cl)n1`?
USP8 block: inactive; USP10 block: inactive; USP28 block: inactive; USP30 inh: inactive; USP17 inh: 31

What do the screens show for `Cc1ccc(C)c(C(=O)CSc2nnc(C)n2Cc2ccccc2)c1`?
USP8 block: inactive; USP10 block: inactive; USP28 block: inactive; USP30 inh: inactive; USP17 inh: inactive

Results for COc1cc(-c2nc(C(N)=O)c3[nH]c(=O)n(-c4ccc(C)cc4)c3n2)cc(OC)c1OC ?
USP8 block: inactive; USP10 block: inactive; USP28 block: inactive; USP30 inh: 45; USP17 inh: 75

Results for CS(=O)(=O)N1CCCC(Cc2nccnc2-c2ccn[nH]2)C1 (configuration not stated) ?
USP8 block: inactive; USP10 block: inactive; USP28 block: inactive; USP30 inh: inactive; USP17 inh: inactive

What do the screens show for `CSCCC(NC(=O)c1cnn(Cc2ccccc2)c1)c1nc2ccccc2[nH]1` (configuration not stated)?
USP8 block: inactive; USP10 block: inactive; USP28 block: inactive; USP30 inh: inactive; USP17 inh: inactive

How did Cc1cnc(-c2cc(CC3CCCN(Cc4cncs4)C3)ncn2)[nH]1 (configuration not stated) do in these assays?
USP8 block: inactive; USP10 block: inactive; USP28 block: inactive; USP30 inh: inactive; USP17 inh: inactive

What do the screens show for `CCOc1ccccc1C(=O)Oc1ccc2c(C)cc(=O)oc2c1`?
USP8 block: 35.3; USP10 block: inactive; USP28 block: inactive; USP30 inh: 31.0; USP17 inh: 59.4

What do the screens show for `COc1ccc(NS(=O)(=O)c2ccc(O)c([N+](=O)[O-])c2)cc1S(=O)(=O)N1CCCCC1`?
USP8 block: inactive; USP10 block: inactive; USP28 block: inactive; USP30 inh: inactive; USP17 inh: inactive

Results for O=C(NCc1cccnc1)C1CCCN(c2nnc3ccc(Cl)cn23)C1 (configuration not stated) ?
USP8 block: inactive; USP10 block: inactive; USP28 block: inactive; USP30 inh: inactive; USP17 inh: inactive

What do the screens show for `CN(C)c1cccc(C(=O)N2CCN(c3cnn4cnnc4c3)CC2)c1`?
USP8 block: inactive; USP10 block: inactive; USP28 block: inactive; USP30 inh: inactive; USP17 inh: inactive

Results for O=C(CSc1ncccn1)c1ccc(Cl)cc1Cl ?
USP8 block: inactive; USP10 block: inactive; USP28 block: inactive; USP30 inh: inactive; USP17 inh: inactive

Results for CCc1nc(N2CCCC2=O)sc1C(=O)Nc1ccccc1 ?
USP8 block: inactive; USP10 block: inactive; USP28 block: inactive; USP30 inh: inactive

Screening results from PubChem.
